PubChem BioAssay
Active and inactive are the calls of the source.

Test: budding yeast growth modifiers under rapamycin – strain BY4716, OD600, 96 h, primary screen (AID 1091); also: test concentration not given here
Details: S. cerevisiae BY4716 + rapamycin, higher = more signal, called active from +8 up or from −8 down

z-score, inactive:
O=C1C2=CC[C@H]3C(=O)N(C4CCCCC4)C(=O)[C@H]3[C@H]2[C@H](O)[C@@H]2O[C@H]12 -1.25
C=CCOCC1CN2[C@@H](CC[C@@H](C)[C@@H]2c2ccc(Br)cc2)C(=O)O1 (some centres undefined) 0.338
CCOC(=O)[C@H](Cc1ccccc1)NC(=O)CCC1CC(OC(=O)NCc2ccc3c(c2)OCO3)CC2(CCCC(COC(=O)NCCOc3ccccc3)O2)O1 (some centres undefined) 0.576
CCN1C(=O)[C@H]2[C@H]3[C@H](O)[C@H](O)CC(=NO[C@@H](C)c4cc(-c5c(C)cc(C)cc5C)no4)[C@@H]3CC[C@H]2C1=O -0.875
O=C(NN=C1C[C@@H](O)[C@@H](O)[C@@H]2[C@@H]3C(=O)N(c4ccc(F)cc4F)C(=O)[C@@H]3CC[C@H]12)OCc1ccccc1 -1.69
CC#CCOCCC=C1c2ccccc2[C@@H](OC)[C@@H]1C -0.933
CC(CCC(=O)OC[C@H]1O[C@H](C#Cc2ccccc2)C=C[C@@H]1Oc1ccc(C)cc1)=NO[C@H](C)c1cn([C@@H]2COC[C@H]2O)nn1 -0.0188
COC(=O)[C@@H]1CC[C@H](C)[C@@H](c2ccc(C)cc2)N1C(=O)c1ccc(C=NOC[C@H]2O[C@H](c3ccccc3)C=C[C@@H]2Oc2ccc(OC)cc2)cc1 0.0902
CC(=O)OC[C@H]1O[C@@H](ON=C2[C@H]3CCn4c(=O)n(-c5ccccc5)c(=O)n4[C@H]3[C@H](O)[C@@H]3O[C@H]23)[C@H](OC(C)=O)[C@@H](OC(C)=O)[C@@H]1OC(C)=O 0.083
